Experimental data taken from PubChem BioAssay AID1626 (SRMLSC, 2009).
In all, about 220,000 compounds went through this assay and about 2,000 (0.91%) were called active. Roughly 2% stayed inconclusive and do not appear here. The list is a sample of the results. Potency and affinity values are given separately. A number with no mark means an inactive call. No stated cut-off is given here; in the data, inconclusive means inhibition above about 80% without an active follow-up result; inactive means below that; test concentration not stated here.

Assay: M. tuberculosis H37Rv growth inhibitors, H37Rv strain (AID 1626);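 further: bacteria incubated seven days before Alamar blue readout; 0% = bacteria only wells and 100% = bacteria with antibiotic wells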
Conditions: hits give high values, concentration not given here
With `COc1cccc(/C=C(\C#N)C(=O)NC2CCS(=O)(=O)C2)c1` (stereo not given) the inhibition was -1.08%. `Fc1ccc(C2C3=C(Nc4ncnn42)c2ccccc2OC3c2ccncc2)cc1` (stereo not given) showed an inhibition of 1.81%. For `Brc1ccc(C2C3=C(Nc4ncnn42)c2ccccc2OC3c2ccncc2)cc1` (stereo not given), the inhibition was 3.46%. For `Cc1ccc(C2c3c(oc4ccccc4c3=O)C(=O)N2c2nncs2)cc1` (stereo not given), the inhibition was -7.54%. Compound `COc1ccc(CCNC(=O)c2cc(-c3ccccc3OC)on2)cc1OC` has an inhibition of -17.8%. For `O=S1(=O)CCC(=Nc2ccc(Cl)cc2)c2ccsc21`, the inhibition was 3.58%. `COc1ccc(C(=O)O/N=C2\CCS(=O)(=O)c3sccc32)cc1` showed an inhibition of -3.81%. `COc1ccc(Cl)cc1S(=O)(=O)Oc1ccc(NC(C)=O)cc1` showed an inhibition of -3.14%. `C=CCNc1nc(SC)nc2ccsc12` showed an inhibition of 19.7%. `C=CCSc1nc(NC)c2sccc2n1` gave an inhibition of 64.3%. `Cc1oc(C)c(C(=O)O)c1COc1ccc(C(=O)O)cc1` gave an inhibition of -4.93%. In the case of `CN(C)c1oc(COc2ccc(F)cc2)nc1C#N`, the inhibition is reported as 0.53%. With `COc1ccccc1NC(=O)COC(=O)[C@@H]1CCCN1C(=O)c1cccs1` the inhibition was 2.35%. `COc1ccc(CCNC(=O)CSc2cn(Cc3ccccc3)c3ccccc23)cc1OC` gave an inhibition of 0.69%. Work on `CCOC(=O)CSc1nnc(-c2ccc(S(=O)(=O)N3CCOCC3)cc2)n1-c1ccccc1` yielded an inhibition of 14.9%. Compound `CC1CCCCN1CC(=O)Nc1ccc(N2CCCCCC2)cc1` (stereo not given) has an inhibition of 7.03%. With `O=C(CNCC1CCCCC1)Nc1ccc(N2CCCCC2)cc1` the inhibition was 5.47%. In the case of `O=[N+]([O-])c1ccc(Sc2nnnn2-c2ccccc2)c(Cl)c1`, the inhibition is reported as -0.26%. Compound `O=[N+]([O-])c1ccc(Sc2ccccc2)nc1` has an inhibition of 1.27%. `O=C(COC(=O)c1cncc(Br)c1)NC1CCCCC1` showed an inhibition of 0.66%. Work on `Cn1cc(/C=N\NC(=O)C2COc3ccccc3O2)c2ccccc21` (stereo not given) yielded an inhibition of 11.9%. For `c1cncc(-c2nc(-c3ccco3)cs2)c1`, the inhibition was 2.43%. With `Cc1ccc(S(=O)(=O)Nc2nc(-c3ccc(F)cc3)cs2)cc1` the inhibition was -5.33%. In the case of `Cc1ccc(S(=O)(=O)NC(=O)Nc2cc(C)ccc2F)cc1`, the inhibition is reported as -4.28%. For `COc1ccccc1N1CCN(C(=O)c2ccc(CN3CCOCC3)cc2)CC1`, the inhibition was 4.65%. With `Nc1n[nH]c(-c2cccc([N+](=O)[O-])c2)n1` the inhibition was 2.42%. `c1ccc(-c2nc(-c3cccnc3)n[nH]2)cc1` gave an inhibition of 4.63%. `CCCOc1cccc(C2/C(=C(/O)c3ccc(OC)cc3)C(=O)C(=O)N2CCN(C)C)c1` (stereo not given) showed an inhibition of -1.44%. With `Cc1ccc(NC(=S)NCCSc2ccc(Cl)cc2)c(C)c1` the inhibition was 17.1%. Compound `COc1cc(CNCc2ccccn2)ccc1OCc1c(Cl)cccc1Cl` has an inhibition of 56.6%. For `COc1cc(CNCc2ccccn2)ccc1OCc1ccc(Cl)cc1`, the inhibition was 31.7%. For `COc1cc(CNCc2ccccn2)ccc1OCc1ccccc1Cl`, the inhibition was 61%. Compound `COc1cc(CNCc2ccccn2)ccc1OCc1cccc(Cl)c1` has an inhibition of 28.4%. In the case of `Cc1nnc(NC(=O)NCN2C(=O)C3C4C=CC(C4)C3C2=O)s1` (stereo not given), the inhibition is reported as -8.61%. Compound `CCN(CC)P(=O)(Oc1ccccc1)Oc1ccccc1` has an inhibition of 7.92%. In the case of `C#CCOCCOCCOCCNc1nc(N2CCN(C(=O)[C@H](C(C)C)n3cc(CCO)nn3)CC2)nc(N2CCN(C(=O)[C@H]([C@@H](C)CC)n3cc(CCCCN)nn3)CC2)n1`, the inhibition is reported as 1.48%. In the case of `Cc1cccc2nc(-c3cccc(NC(=O)Cc4ccccc4)c3)cn12`, the inhibition is reported as 10.1%. Work on `c1cncc(CSc2nnc3ccc(-c4ccco4)nn23)c1` yielded an inhibition of -0.26%. For `Cc1ccc(NC(=O)CSc2nnnn2C)cc1S(=O)(=O)N(C)C`, the inhibition was -2.13%. In the case of `Nc1nc(SCC(=O)Nc2ccc(Br)cc2F)n[nH]1`, the inhibition is reported as 0.13%. `O=C(CSc1ncn[nH]1)Nc1ccc([N+](=O)[O-])cc1Br` gave an inhibition of 10.6%. For `CN(C)CCCCOc1ccc(Br)cc1Cl`, the inhibition was 6.22%. In the case of `CCOC(=O)CC(=O)CSc1nc(N)c(C#N)c(-c2ccc(F)cc2)c1C#N`, the inhibition is reported as -2.96%. `CCCCOc1ccc(-c2c(C#N)c(N)nc(SCC(N)=O)c2C#N)cc1` showed an inhibition of -5.04%. For `CC(=O)CSc1nc(N)c(C#N)c(-c2cccs2)c1C#N`, the inhibition was -7.14%. With `CCCCOC(=O)CSc1nc(N)c(C#N)c(-c2ccc(OCC)cc2)c1C#N` the inhibition was 57.9%. `N#Cc1c(N)nc(SCC(=O)OCc2ccccc2)c(C#N)c1-c1ccco1` showed an inhibition of 74%. `CC(C)OC(=O)CSc1nc(N)c(C#N)c(-c2ccco2)c1C#N` showed an inhibition of 53.1%. For `CC(C)OC(=O)CSc1nc(N)c(C#N)c(-c2cccs2)c1C#N`, the inhibition was 40.9%. In the case of `CCOC(=O)CC(=O)CSc1nc(N)c(C#N)c(-c2ccc(Cl)cc2)c1C#N`, the inhibition is reported as -8.64%.
